From PubChem BioAssay (NCI) come the findings set out here.

About 83,000 compounds went through this panel and 20% of them were active in at least one assay; those are over-represented in the sample as a whole.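 Interpretation: 100, growth as untreated; towards 0, rising growth inhibition; 0, no net growth; 0 to -100, cell death. Compounds scoring below 10 were considered active.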 Activity calls are given as the source filed them.

The test system of this test is EKVX NSCLC. The test is described as follows: NCI-60 one-dose screen, 48 h (100 = growth as untreated, 0 = no growth, -100 = all killed). To be noted: 10 µM unless noted.
With `Nc1nc(Cl)cc(Cl)n1`, the growth is 103% (inactive).
The value for `CCCCCCCCCCCCCCCCOc1ccccc1NC(=O)CC(C)=O` was 89.7% (inactive).
As to `Cc1cc(Cc2ccccc2)c(O)c(Cc2ccccc2)c1`, the growth is 112% (inactive).
As to `Nc1cc(N)ncn1`, the growth was 102% (inactive).
For the compound `CC(C)(C)NCCC(O)c1cc(C(F)(F)F)nc2c(C(F)(F)F)cccc12` (configuration not stated), the growth was 86.7% (inactive).
As for `C=C(OC(C)=O)c1ccccc1`, the growth is 111% (inactive).
The value for `O=Cc1c(O)c2ccccc2[nH]c1=O` was 113% (inactive).
For the compound `CN=S(=O)(OCCCCCOS(=O)(=NC)c1ccc(C)cc1)c1ccc(C)cc1` (configuration not stated), the growth is 95.4% (inactive).
With `CCOC(=O)c1c(C)[nH]c(C)c1C=O` the figure was 102% (inactive); with `O=C(NCc1ccccc1)/C(=C/c1ccccc1)NC(=O)c1ccccc1`, 103% (inactive).
For `O=c1cc(Cl)nc2ccccn12`, the growth was 102% (inactive).
`Oc1cc(O)c2c(c1)O[C@H](c1ccc(O)c(O)c1)[C@@H](O)C2`: the growth was 99.4% (inactive).
The value for `CCOP(=O)(NC(c1ccccc1)c1ccccc1)OCC` was 109% (inactive).
Take `Cc1ccc2nc(N)nnc2c1`: the growth is 113% (inactive).
Regarding `Cc1ccc(S(N)(=O)=O)cc1Cl`, the growth was 125% (inactive).
With `Nc1cc2ccccc2c(O)c1O`, the growth was 83.4% (inactive).
The value for `CC(C)N1CC(=O)N2CSCC2C1=O` (configuration not stated) was 105% (inactive).
Take `CCOC(=N)CC(=O)Nc1cccc(C)c1Cl`: the growth is 109% (inactive).
With `Cc1cc2c(C(C)C)c(O)c(O)c(C=Nc3ccccc3[N+](=O)[O-])c2c(O)c1-c1c(C)cc2c(C(C)C)c(O)c(O)c(C=Nc3ccccc3[N+](=O)[O-])c2c1O`, the growth is 60.7% (inactive).
With `Cc1cc(C(=O)NN)c(C#N)c(=O)[nH]1`, the growth was 109% (inactive).
As to `COC1OC(CO)C(OC)C(O)C1O` (configuration not stated), the growth was 103% (inactive).
The value for `CCOC(=O)/C(O)=C(\C=N\C(=S)Nc1ccc(Cl)c(Cl)c1)C(=O)OCC` was 82.8% (inactive).
Consider `O=C(c1ccccc1)c1ccc(-c2ccc(O)cc2)cc1`, for which the growth was 64.5% (inactive).
As to `CC(=O)C1C(=O)C(=O)N(c2cccc([N+](=O)[O-])c2)C1=O` (configuration not stated), the growth was 108% (inactive).
For `CCOC(OCC)C(=O)c1ccccc1`, the growth is 109% (inactive).
With `Cc1ccc(O)c(N)c1` the figure was 136% (inactive); with `COC(=O)c1ccccc1C(=O)c1c(C)cc(C)cc1C`, 109% (inactive).
Turning to `COc1cc(-c2ccc(NC(=O)CC(C)=O)c(OC)c2)ccc1NC(=O)CC(C)=O`, the growth is 108% (inactive).
With `Oc1cccc(CNC2CCCCC2)c1` the figure was 115% (inactive).
Turning to `COc1ccc(C(=O)C(=O)c2ccccc2)cc1`, the growth is 102% (inactive).
With `CSc1cnc2ccccc2n1`, the growth was 103% (inactive).
As for `Nc1ccc2c(c1)Cc1cc(N)c(N)cc1-2`, the growth was 88.6% (inactive).
`CCCCN(C(=O)CC)c1ccccc1`: the growth was 97% (inactive).
For `Nc1c(Br)cc(O)c2c1C(=O)c1ccccc1C2=O`, the growth was 96.6% (inactive).
Regarding `CC(=O)N(C(C)=O)c1ccc(C)cc1`, the growth is 92.6% (inactive).
With `Cc1cc(CC(=O)NCCO)n(CCO)c(=O)c1` the figure was 93.7% (inactive).
As to `CCOC(=O)c1ccc(NC(C)=O)o1`, the growth was 111% (inactive).
